Test results reported in PubChem BioAssay (EPA / NIEHS).
Calls of active or inactive are those of the source. How the source made its calls: active means hit-call score of the fitted dose curve at least 0.9, where 1 is the maximum; inactive means score below 0.9.

Key:
[1] = ATG_GLI_CIS: Attagene CIS-FACTORIAL HepG2 Assay for human Zinc Finger Protein GLI1 (AID 2282945); conditions: HepG2, Attagene cis-factorial reporter mRNA, GLI element; actives raise or lower the signal
Procedure, shortened: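 HepG2 cells transiently transfected with cis-promoter multiplexed reporter units report endogenous transcription factor activity. After 24 h chemical exposure, reporter mRNA was quantified by RT-PCR, 6-FAM labelling, HpaI digestion and capillary electrophoresis, with bidirectional fitting against DMSO.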

[2] = molecular target: Bile acid receptor (Homo sapiens) (UniProt Q96RI1); assay: ATG_IR1_CIS: Attagene CIS-FACTORIAL HepG2 Assay for human Nuclear Receptor Subfamily 1 Group H Member 4 (NR1H4), IR1 submotif (AID 2282946); conditions: IR1 reporter transcription, actives raise or lower the signal
Sequence of Bile acid receptor (Homo sapiens) (Q96RI1 whole entry, looked up): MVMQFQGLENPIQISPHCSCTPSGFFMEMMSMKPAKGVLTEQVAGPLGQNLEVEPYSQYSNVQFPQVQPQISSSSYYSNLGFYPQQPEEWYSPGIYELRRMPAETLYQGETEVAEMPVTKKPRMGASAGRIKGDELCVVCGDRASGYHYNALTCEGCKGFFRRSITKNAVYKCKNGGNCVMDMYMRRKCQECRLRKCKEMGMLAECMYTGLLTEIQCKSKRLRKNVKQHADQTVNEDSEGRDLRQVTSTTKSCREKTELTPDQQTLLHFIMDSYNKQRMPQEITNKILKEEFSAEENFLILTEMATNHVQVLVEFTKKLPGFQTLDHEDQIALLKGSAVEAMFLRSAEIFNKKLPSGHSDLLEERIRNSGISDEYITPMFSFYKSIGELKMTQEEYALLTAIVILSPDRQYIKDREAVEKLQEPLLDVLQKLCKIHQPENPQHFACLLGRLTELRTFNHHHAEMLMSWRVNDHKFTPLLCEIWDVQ
Procedure, shortened: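 Readout: reporter transcript levels by RT-PCR with fluorescent capillary electrophoresis, from HepG2 cells transiently transfected with multiplexed cis-regulated reporters and dosed 24 h. Gain- or loss-of-signal fitted versus DMSO negative control.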

[3] = ATG_GRE_CIS: Attagene CIS-FACTORIAL HepG2 Assay for human Glucocorticoid Response Elements (GRE) (AID 2282947); conditions: HepG2 GRE cis-reporter, Attagene multiplex mRNA; actives raise or lower the signal
Procedure, shortened: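 Cells (HepG2) bearing transfected cis-promoter reporter transcription units were treated with chemical for 24 hours. Reporter mRNA was measured via RT-PCR with capillary electrophoresis, and activity was fitted in both directions relative to DMSO.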

[4] = ATG_ISRE_CIS: Attagene CIS-FACTORIAL HepG2 Assay for human Interferon Regulatory Factor 1 (IRF1) binding to an Interferon-Stimulated Response Element (ISRE) (AID 2282948); conditions: HepG2 ISRE cis-reporter (Attagene), mRNA transcription readout; actives raise or lower the signal
Procedure, shortened: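 Multiplexed mRNA reporter readout in human liver HepG2 cells: cis-element-driven reporters transfected, compound added for 24 h, transcripts amplified, fluorescently labelled and sized by capillary electrophoresis; curve fitting bidirectional against DMSO.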

[5] = ATG_M_32_CIS: Attagene CIS-FACTORIAL HepG2 Assay for M32 Transcription Factor (Internal Marker) (AID 2282949); conditions: HepG2 Attagene cis-factorial M32 reporter, mRNA; actives raise or lower the signal;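 further: background control marker of the multiplexed CIS panel rather than a real target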
Procedure, shortened: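 HepG2 transfectants (cis-regulated reporter transcription units) dosed 24 h. Reporter mRNA by RT-PCR plus CE, analysed as gain or loss relative to DMSO.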

[6] = ATG_M_06_CIS: Attagene CIS-FACTORIAL HepG2 Assay for M06 Transcription Factor (Internal Marker) (AID 2282950); conditions: HepG2 Attagene CIS-FACTORIAL M06 internal marker reporter; actives raise or lower the signal
Procedure, shortened: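 HepG2 cells transiently transfected with cis-regulated multiple reporter transcription units were exposed to chemical for 24 h; reporter mRNA was quantified by RT-PCR, 6-FAM primer labelling, HpaI digestion and capillary electrophoresis, fitted bidirectionally against DMSO.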

[7] = molecular target: Hypoxia-inducible factor 1-alpha (Homo sapiens) (UniProt Q16665); assay: ATG_HIF1a_CIS: Attagene CIS-FACTORIAL HepG2 Assay for human Hypoxia Inducible Factor 1 (HIF1A) (AID 2282951); conditions: HepG2 Attagene cis-factorial HIF1a reporter transcription; actives raise or lower the signal
Sequence of Hypoxia-inducible factor 1-alpha (Homo sapiens) (Q16665 whole entry, looked up): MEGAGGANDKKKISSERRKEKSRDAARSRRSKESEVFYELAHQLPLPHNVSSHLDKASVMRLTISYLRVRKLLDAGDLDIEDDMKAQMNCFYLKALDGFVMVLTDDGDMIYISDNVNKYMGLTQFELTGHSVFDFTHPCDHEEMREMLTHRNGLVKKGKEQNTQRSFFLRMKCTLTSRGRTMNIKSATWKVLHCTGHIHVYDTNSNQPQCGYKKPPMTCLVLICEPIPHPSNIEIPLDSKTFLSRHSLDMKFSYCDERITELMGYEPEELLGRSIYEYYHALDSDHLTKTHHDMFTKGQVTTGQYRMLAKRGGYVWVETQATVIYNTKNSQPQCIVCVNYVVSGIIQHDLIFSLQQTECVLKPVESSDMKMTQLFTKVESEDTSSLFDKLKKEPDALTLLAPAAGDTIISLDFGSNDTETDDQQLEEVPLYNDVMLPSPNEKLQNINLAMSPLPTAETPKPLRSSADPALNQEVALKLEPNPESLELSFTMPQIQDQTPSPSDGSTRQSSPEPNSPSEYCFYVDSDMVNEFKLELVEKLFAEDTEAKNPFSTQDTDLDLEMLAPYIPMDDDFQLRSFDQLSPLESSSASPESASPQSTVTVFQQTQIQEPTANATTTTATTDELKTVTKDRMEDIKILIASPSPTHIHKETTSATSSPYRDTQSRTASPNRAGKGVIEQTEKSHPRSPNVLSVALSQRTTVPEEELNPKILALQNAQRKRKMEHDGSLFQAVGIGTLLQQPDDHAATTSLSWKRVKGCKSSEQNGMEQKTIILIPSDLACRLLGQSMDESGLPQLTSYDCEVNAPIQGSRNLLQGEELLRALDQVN
Procedure, shortened: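 Endogenous-TF cis reporter readout, human HepG2 cells, 24 h incubation; mRNA detected via RT-PCR and capillary electrophoresis fluorescence; DMSO-normalised bidirectional fitting.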

[8] = molecular target: Hepatocyte nuclear factor 6 (Homo sapiens) (UniProt Q9UBC0); assay: ATG_HNF6_CIS: Attagene CIS-FACTORIAL HepG2 Assay for human Hepatocyte Nuclear Factor 6 (HNF6) (AID 2282952); conditions: HepG2 Attagene cis-factorial HNF6 reporter transcription; actives raise or lower the signal
Sequence of Hepatocyte nuclear factor 6 (Homo sapiens) (Q9UBC0 whole entry, looked up): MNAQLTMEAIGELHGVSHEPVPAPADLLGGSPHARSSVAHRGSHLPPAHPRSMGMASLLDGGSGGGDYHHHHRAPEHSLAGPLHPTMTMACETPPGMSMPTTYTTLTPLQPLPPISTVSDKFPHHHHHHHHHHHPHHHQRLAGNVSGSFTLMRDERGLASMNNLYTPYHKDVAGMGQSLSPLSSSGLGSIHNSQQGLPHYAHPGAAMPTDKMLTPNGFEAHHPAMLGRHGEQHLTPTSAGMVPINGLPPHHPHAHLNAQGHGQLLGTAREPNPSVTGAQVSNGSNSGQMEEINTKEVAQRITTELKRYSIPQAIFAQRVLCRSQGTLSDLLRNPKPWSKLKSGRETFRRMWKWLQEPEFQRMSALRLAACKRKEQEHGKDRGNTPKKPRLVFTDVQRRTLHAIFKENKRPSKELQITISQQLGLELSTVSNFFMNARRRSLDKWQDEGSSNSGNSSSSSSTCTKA
Procedure, shortened: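 Endogenous factor activity read in transiently transfected HepG2 via promoter-regulated reporter transcripts. RNA harvested 24 h post-dosing, reverse-transcribed, PCR-amplified, FAM-labelled, HpaI-digested and resolved by capillary electrophoresis; fitted in both directions against DMSO.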

[9] = molecular target: Heat shock factor protein 1 (Homo sapiens) (UniProt Q00613); assay: ATG_HSE_CIS: Attagene CIS-FACTORIAL HepG2 Assay for human Heat Shock Transcription Factor 1 (HSE) (AID 2282953); conditions: HepG2 HSE cis-reporter, Attagene RNA transcription; actives raise or lower the signal
Sequence of Heat shock factor protein 1 (Homo sapiens) (Q00613 whole entry, looked up): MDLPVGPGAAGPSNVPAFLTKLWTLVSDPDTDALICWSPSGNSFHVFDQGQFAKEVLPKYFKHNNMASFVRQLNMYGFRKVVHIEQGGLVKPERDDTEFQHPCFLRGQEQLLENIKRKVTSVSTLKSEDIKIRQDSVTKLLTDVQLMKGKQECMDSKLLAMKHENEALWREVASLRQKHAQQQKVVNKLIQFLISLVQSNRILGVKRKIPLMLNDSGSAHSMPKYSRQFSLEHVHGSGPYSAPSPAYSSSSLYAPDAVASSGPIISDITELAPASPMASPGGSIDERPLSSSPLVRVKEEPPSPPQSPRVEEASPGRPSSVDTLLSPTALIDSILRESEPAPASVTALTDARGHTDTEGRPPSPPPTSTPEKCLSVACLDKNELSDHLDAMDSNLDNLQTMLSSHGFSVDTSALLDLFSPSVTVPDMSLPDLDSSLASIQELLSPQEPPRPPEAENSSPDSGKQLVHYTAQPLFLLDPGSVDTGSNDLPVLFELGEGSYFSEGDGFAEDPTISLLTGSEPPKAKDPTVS
Procedure, shortened: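 HepG2 cells transiently transfected with multiple reporter transcription units under cis-regulatory promoter control, measuring endogenous transcription factor activity. After 24 h chemical exposure, reporter mRNA quantified by RT-PCR, fluorescent labelling, HpaI digestion and capillary electrophoresis; bidirectional fit versus DMSO.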

[10] = ATG_MRE_CIS: Attagene CIS-FACTORIAL HepG2 Assay for human Metal Responsive Element (MRE) (AID 2282954); conditions: HepG2 MRE cis-reporter transcription, Attagene multiplex; actives raise or lower the signal
Procedure, shortened: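 Cells were transfected with cis-promoter reporter transcription units, then dosed for 24 h. RNA was reverse-transcribed, amplified, fluorescently labelled and resolved by capillary electrophoresis, and activity was fitted in both directions relative to DMSO.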

[11] = ATG_PBREM_CIS: Attagene CIS-FACTORIAL HepG2 Assay for human Phenobarbital-responsive Enhancer Module (PBREM) (AID 2282955); conditions: HepG2 PBREM cis-reporter, Attagene multiplexed transcription; actives raise or lower the signal
Procedure, shortened: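 Readout: reporter mRNA, fluorescent RT-PCR fragments separated by capillary electrophoresis. System: HepG2 transiently transfected with cis-regulated reporter units. Exposure: 24 h. Analysis: bidirectional, DMSO baseline.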

[12] = molecular target: Paired box protein Pax-6 (Homo sapiens) (UniProt P26367); assay: ATG_Pax6_CIS: Attagene CIS-FACTORIAL HepG2 Assay for human Paired Box 6 (PAX6) (AID 2282956); conditions: HepG2 CIS-FACTORIAL PAX6 reporter transcription, RNA readout; actives raise or lower the signal
Sequence of Paired box protein Pax-6 (Homo sapiens) (P26367 whole entry, looked up): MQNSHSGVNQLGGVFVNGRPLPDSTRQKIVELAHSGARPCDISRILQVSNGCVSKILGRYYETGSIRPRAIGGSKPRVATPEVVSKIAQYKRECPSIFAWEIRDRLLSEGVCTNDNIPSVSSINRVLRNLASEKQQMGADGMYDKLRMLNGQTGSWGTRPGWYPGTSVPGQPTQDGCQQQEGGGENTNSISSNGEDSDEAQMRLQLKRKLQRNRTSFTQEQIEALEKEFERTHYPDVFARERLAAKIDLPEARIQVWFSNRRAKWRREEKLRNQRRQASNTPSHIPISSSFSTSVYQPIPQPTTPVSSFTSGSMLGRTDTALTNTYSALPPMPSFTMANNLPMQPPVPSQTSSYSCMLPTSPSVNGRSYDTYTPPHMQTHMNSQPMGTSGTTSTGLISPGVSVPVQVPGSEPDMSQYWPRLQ
Procedure, shortened: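 Fluorescent RT-PCR products separated by capillary electrophoresis report PAX6-linked promoter mRNA in HepG2 cells 24 h post-dose. Curves fitted bidirectionally, DMSO as negative control.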

[13] = ATG_PXRE_CIS: Attagene CIS-FACTORIAL HepG2 Assay for human Pregnane X Receptor Element (PXRE) (AID 2282957); conditions: HepG2 Attagene CIS-FACTORIAL PXRE reporter, mRNA; actives raise or lower the signal
Procedure, shortened: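 Reporter transcripts under endogenous PXR-responsive cis-regulation quantified from total RNA of transfected HepG2 cells 24 h post-dosing, via RT-PCR with fluorescent primer extension and capillary electrophoresis. Gain or loss of signal fitted against DMSO baseline.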

[14] = ATG_PPRE_CIS: Attagene CIS-FACTORIAL HepG2 Assay for human Peroxisome Proliferator-activated Response Element (PPRE) (AID 2282958); conditions: HepG2 PPRE cis-element reporter, Attagene transcription factor profiling; actives raise or lower the signal
Procedure, shortened: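 After human HepG2 hepatoma cells were transiently transfected with cis-promoter reporter constructs, they were exposed to test chemicals for 24 hours. Reporter RNA was then reverse-transcribed, PCR-amplified, FAM-labeled, HpaI-digested and quantified by capillary electrophoresis.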

[15] = ATG_RORE_CIS: Attagene CIS-FACTORIAL HepG2 Assay for human RAR-related Orphan Receptor Element (RORE) (AID 2282959); conditions: HepG2 Attagene cis-factorial RORE reporter, mRNA; actives raise or lower the signal
Procedure, shortened: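 Measured here: transcript induction of a cis-regulated reporter in HepG2 cells transiently transfected via FuGene 6. After 24 h, RNA was processed by RT-PCR and fluorescent capillary electrophoresis; DMSO defined baseline activity.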

[16] = ATG_Sox_CIS: Attagene CIS-FACTORIAL HepG2 Assay for human SRY-box transcription factor (SOX) (AID 2282960); conditions: HepG2 Attagene cis-factorial SOX reporter, mRNA; actives raise or lower the signal
Procedure, shortened: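 Using transiently transfected HepG2 cells, reporter transcription driven by cis elements was assessed 24 h after dosing. Signal was fluorescence of capillary-separated RT-PCR products, with DMSO defining baseline activity.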

[17] = molecular target: Transcription factor Sp1 (Homo sapiens) (UniProt P08047); assay: ATG_Sp1_CIS: Attagene CIS-FACTORIAL HepG2 Assay for human Specificity Protein 1 (Sp1) (AID 2282961); conditions: HepG2 Sp1 cis-reporter transcription, actives raise or lower the signal
Sequence of Transcription factor Sp1 (Homo sapiens) (P08047 whole entry, looked up): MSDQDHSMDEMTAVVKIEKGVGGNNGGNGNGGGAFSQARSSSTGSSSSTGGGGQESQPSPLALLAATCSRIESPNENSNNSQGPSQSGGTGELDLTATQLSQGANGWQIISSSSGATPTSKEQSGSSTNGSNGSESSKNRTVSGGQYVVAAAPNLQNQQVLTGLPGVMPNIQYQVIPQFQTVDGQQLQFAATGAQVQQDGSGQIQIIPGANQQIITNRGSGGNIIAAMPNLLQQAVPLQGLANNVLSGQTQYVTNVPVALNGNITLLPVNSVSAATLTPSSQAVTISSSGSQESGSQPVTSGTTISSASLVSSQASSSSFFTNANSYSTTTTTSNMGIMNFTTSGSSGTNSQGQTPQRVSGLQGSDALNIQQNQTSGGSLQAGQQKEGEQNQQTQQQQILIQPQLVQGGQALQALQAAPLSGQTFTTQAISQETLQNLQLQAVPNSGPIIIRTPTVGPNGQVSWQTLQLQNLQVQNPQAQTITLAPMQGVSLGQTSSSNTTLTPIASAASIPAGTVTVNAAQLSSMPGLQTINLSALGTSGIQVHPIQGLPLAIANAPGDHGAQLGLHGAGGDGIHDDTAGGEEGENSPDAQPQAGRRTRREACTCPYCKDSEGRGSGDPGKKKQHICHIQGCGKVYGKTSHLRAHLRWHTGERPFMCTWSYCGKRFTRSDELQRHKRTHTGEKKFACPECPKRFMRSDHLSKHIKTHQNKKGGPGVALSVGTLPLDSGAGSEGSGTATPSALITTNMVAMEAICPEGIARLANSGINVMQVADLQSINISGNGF
Procedure, shortened: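 After transient transfection of HepG2 cells with cis-promoter reporter units and 24 h chemical treatment, reporter transcripts were quantified by RT-PCR and capillary electrophoresis fluorescence. Gain- and loss-of-signal fitted against DMSO.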

[18] = ATG_SREBP_CIS: Attagene CIS-FACTORIAL HepG2 Assay for human Sterol Regulatory Element Binding (SREBP) (AID 2282962); conditions: HepG2 Attagene cis-factorial SREBP reporter, mRNA; actives raise or lower the signal
Procedure, shortened: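 Endogenous factor activity is measured in HepG2 through multiplexed reporter units under cis-element control. Following a 24 h incubation, reporter transcripts are reverse-transcribed, PCR-amplified and sized by capillary electrophoresis; activity is fitted in both directions relative to DMSO.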

[19] = molecular target: Signal transducer and activator of transcription 3 (Homo sapiens) (UniProt P40763); assay: ATG_STAT3_CIS: Attagene CIS-FACTORIAL HepG2 Assay for human Signal Transducer and Activator of Transcription 3 (STAT3) (AID 2282963); conditions: HepG2, Attagene cis-factorial STAT3 reporter transcription; actives raise or lower the signal
Sequence of Signal transducer and activator of transcription 3 (Homo sapiens) (P40763 whole entry, looked up): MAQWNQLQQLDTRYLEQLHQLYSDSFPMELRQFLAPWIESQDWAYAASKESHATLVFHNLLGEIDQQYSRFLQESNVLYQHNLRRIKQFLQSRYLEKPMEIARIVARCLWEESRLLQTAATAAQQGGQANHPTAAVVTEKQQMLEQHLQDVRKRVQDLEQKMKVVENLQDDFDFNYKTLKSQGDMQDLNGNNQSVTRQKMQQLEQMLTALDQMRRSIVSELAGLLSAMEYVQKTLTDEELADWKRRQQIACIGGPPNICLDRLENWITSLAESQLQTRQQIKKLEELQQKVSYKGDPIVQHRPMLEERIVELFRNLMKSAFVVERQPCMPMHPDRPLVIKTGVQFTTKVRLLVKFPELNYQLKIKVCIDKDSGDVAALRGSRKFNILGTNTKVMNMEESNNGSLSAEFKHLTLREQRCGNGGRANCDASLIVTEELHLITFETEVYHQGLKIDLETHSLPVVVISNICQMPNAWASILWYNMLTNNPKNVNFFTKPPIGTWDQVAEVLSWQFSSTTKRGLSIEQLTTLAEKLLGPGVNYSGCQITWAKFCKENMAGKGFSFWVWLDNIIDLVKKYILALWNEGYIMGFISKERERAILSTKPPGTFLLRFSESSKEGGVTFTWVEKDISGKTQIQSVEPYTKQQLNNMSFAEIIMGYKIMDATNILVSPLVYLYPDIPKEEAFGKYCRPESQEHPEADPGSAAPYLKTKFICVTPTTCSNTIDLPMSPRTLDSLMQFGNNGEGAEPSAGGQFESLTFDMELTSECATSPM
Procedure, shortened: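 HepG2, MRTU-transfected, 24 h dosing. RNA → RT → PCR → FAM label → HpaI → CE. Bidirectional fit vs DMSO.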

[20] = ATG_TA_CIS: Attagene CIS-FACTORIAL HepG2 Assay for human TA Basal Promoter (AID 2282964); conditions: HepG2 Attagene CIS-factorial TA basal promoter reporter; actives raise or lower the signal
Procedure, shortened: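 HepG2 cells transiently transfected with multiplexed cis-promoter reporter units, dosed 24 h. Reporter mRNA measured by RT-PCR, 6-FAM labelling, HpaI digestion and capillary electrophoresis; bidirectional fit versus DMSO baseline, serving as background control.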

Measured: AC50

C[C@@H](Oc1ccc(CNC(=O)c2cccnc2Oc2ccc3c(c2)OCO3)c(F)c1)C(=O)O
inactive: all assays above

FC(F)C(F)(F)COCC1CO1 (stereo not drawn)
not listed: [8] | [14]
inactive: all other assays above

O=C(O)[C@H](O)[C@@H](O)C(=O)O
not listed: [7] | [14]
inactive: all other assays above

OCCC(F)(F)C(F)(F)C(F)(F)C(F)(F)F
not listed: [8]
inactive: all other assays above

c1ccc2cc3ccccc3cc2c1
not listed: [8] | [9] | [14]
inactive: all other assays above

Cc1nc(-c2ccccn2)ncc1C(=O)Nn1cc(C)c2cc(F)ccc21
active: [7] 48 µM | [13] 4.24 µM
not listed: [8] | [14]
inactive: all other assays above

O=C(Cl)C(F)(F)C(F)(F)C(F)(F)C(=O)Cl
not listed: [8] | [14]
inactive: all other assays above
